# Measured values as given in PubChem BioAssay (NCATS).
# Several values for one entry are separate records, joined by “and”; a condition that tells them apart may be missing. Equal values may be shown once. Results filed as inconclusive are left out. A call without a number means that no potency is given here. Unmarked numbers belong to inactive results. Activity calls are given as the source filed them. Calls come from the whole dose curve; as a rule, active = well fitted curve in the direction sought with a large enough effect; inconclusive = small, poorly fitted or top-dose-only effect, or another doubt; inactive = no such curve, though single readings can be large; an effect the other way counts as inactive or inconclusive.
# What was measured:
# [1] = Primary qHTS for inhibitors of nuclear receptor binding SET domain protein 2 (NSD2) in an isogenic RCH-ACV NSD2 p.E1099K mutant (9B) (AID 1645876); note: nearly all actives have a fitted effect of over 70% in size; note: potency is the fitted concentration of half-maximal effect
# [2] = Primary qHTS for inhibitors of nuclear receptor binding SET domain protein 2 (NSD2) in an RCH-ACV wild type WT cells (2C) (AID 1645877); note: nearly all actives have a fitted effect of over 70% in size; note: potency is the fitted concentration of half-maximal effect
# [3] = target: Papain (Carica papaya) (UniProt P00784); test: Primary qHTS assay for inhibitors of the protease papain (AID 1645873);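 note: papain turnover of Z-FR-AMC read as the AMC fluorescence gain over 10 min; series mostly up to about 50 µM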
# Papain (Carica papaya), sequence (P00784 whole entry, looked up): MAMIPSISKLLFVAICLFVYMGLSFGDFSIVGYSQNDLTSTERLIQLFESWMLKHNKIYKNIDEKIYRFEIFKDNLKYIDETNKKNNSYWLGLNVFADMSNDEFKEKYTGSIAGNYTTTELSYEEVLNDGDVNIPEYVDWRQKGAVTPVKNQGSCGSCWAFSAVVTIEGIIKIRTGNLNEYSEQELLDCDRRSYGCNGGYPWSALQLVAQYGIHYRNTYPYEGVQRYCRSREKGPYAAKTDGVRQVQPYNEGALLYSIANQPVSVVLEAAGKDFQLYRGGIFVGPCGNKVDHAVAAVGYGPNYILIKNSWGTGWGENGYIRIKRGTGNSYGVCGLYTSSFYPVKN
structure (smiles),measurement,setting,value
O=C1NCCN1CCN1CCC(c2cn(-c3ccc(F)cc3)c3ccc(Cl)cc23)CC1,Potency,[1],3.76 µM (active)
same,Potency,[2],2.11 µM (active)
CCN1C(=O)c2ccccc2C1Nc1ccc(OCCN2CCCCC2)cc1 (configuration not stated),Potency,[1],inactive
same,Potency,[2],inactive
CC(=O)[C@@]1(O)CC[C@H]2[C@@H]3C[C@H](C)C4=CC(=O)CC[C@]4(C)[C@H]3CC[C@@]21C,Potency,[1],23.7 µM (active)
same,Potency,[2],15 µM (active)
CC(=O)OCC[N+](C)(C)C,Potency,[1],inactive
same,Potency,[2],inactive
COc1ccccc1N1CCN(CCN2C(=O)CC3(CCCC3)CC2=O)CC1,outcome,[3],inactive
same,Potency,[1],inactive
same,Potency,[2],inactive
O=C(O)[C@H](O)[C@@H](O)[C@H](O[C@@H]1O[C@H](CO)[C@H](O)[C@H](O)[C@H]1O)[C@H](O)CO,Potency,[1],inactive
same,Potency,[2],inactive
Brc1ccc([C@H]2CN3CCSC3=N2)cc1,outcome,[3],inactive
same,Potency,[1],inactive
same,Potency,[2],inactive
CN(C)c1cc2c(Nc3ccc4c(cnn4Cc4ccccc4)c3)ncnc2cn1,outcome,[3],inactive
same,Potency,[1],23 µM (active)
O=C1NC(c2cccc([N+](=O)[O-])c2)=CCN1c1ccccc1O,outcome,[3],inactive
same,Potency,[1],inactive
same,Potency,[2],inactive
C[C@H]1C[C@@H]2[C@H]([C@@H](O)C[C@@]3(C)[C@H]2CC[C@]3(O)C(=O)CO)[C@@]2(C)C=CC(=O)C=C12,Potency,[1],inactive
same,Potency,[2],26.6 nM (active) and 74.2 nM (active)
CCOC(=O)NNc1nncc2ccccc12,Potency,[1],inactive
same,Potency,[2],inactive
CC[C@@]1(O)C(=O)OCc2c1cc1n(c2=O)Cc2c-1nc1ccccc1c2/C=N/OC(C)(C)C,Potency,[1],inactive
same,Potency,[2],inactive
N[C@@H](Cn1ccc(=O)c(O)c1)C(=O)O,outcome,[3],inactive
same,"activity change, negative = viability loss",[1],-1.02% [at 4.96 µM]
same,"activity change, negative = cell killing",[2],-0.615% [at 4.96 µM]
CN1CC(=O)N2[C@H](c3ccc4c(c3)OCO4)c3[nH]c4ccccc4c3C[C@@H]2C1=O,Potency,[1],inactive
same,Potency,[2],inactive
